Unmarked numbers belong to inactive results. Results filed as inconclusive are left out. Calls of active or inactive are those of the source. Calls follow the shape of the full dose curve.
What follows are compounds tested against Acetylcholinesterase (Homo sapiens) (UniProt P22303) (assay: Acetylcholinesterase (AChE) small molecule antagonists: colormetric cell-based qHTS assay (AID 1347395; also: nearly all actives have a fitted effect of over 30% in size)). Conditions: SH-SY5Y cells AChE activity, colorimetric (Ellman); series mostly up to 115 µM; activity, negative = inhibition: at the top concentration.
Chain of Acetylcholinesterase (Homo sapiens) (P22303 whole entry, looked up): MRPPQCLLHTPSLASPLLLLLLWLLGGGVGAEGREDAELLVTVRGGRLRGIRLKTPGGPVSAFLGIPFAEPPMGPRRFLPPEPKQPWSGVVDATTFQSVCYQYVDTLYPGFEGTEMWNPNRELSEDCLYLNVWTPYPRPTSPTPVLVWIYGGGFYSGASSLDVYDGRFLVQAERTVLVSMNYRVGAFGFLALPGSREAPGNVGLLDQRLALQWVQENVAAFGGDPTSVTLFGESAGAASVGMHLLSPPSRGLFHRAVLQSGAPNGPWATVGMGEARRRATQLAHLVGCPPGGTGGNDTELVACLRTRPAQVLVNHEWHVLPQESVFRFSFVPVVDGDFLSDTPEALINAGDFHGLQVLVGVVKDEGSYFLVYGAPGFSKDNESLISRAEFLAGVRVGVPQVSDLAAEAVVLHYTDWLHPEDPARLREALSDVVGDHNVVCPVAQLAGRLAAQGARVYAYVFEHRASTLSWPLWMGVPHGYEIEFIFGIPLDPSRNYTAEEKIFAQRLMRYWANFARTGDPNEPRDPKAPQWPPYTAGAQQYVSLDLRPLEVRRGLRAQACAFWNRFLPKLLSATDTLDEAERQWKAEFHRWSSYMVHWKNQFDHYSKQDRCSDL
Procedure, shortened: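 AChE inhibition read colorimetrically via DTNB–thiocholine in SH-SY5Y cells. Compound 30 min, substrate 90 min, both 37 C.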
% is scaled to controls: 0 for no effect and ±100 for the full control effect.

Structure (SMILES)	activity, negative = inhibition	Potency
CCCc1c(OCCCOc2ccc(OCC(=O)O)cc2)ccc(C(C)=O)c1O	-1.54%	
C=COCCCCO	-6.12%	
C[C@@H](O[C@H]1OCCN(Cc2n[nH]c(=O)[nH]2)[C@H]1c1ccc(F)cc1)c1cc(C(F)(F)F)cc(C(F)(F)F)c1	3.52% [at 52.9 µM]	
COc1nccnc1NS(=O)(=O)c1ccc(N)cc1	0.889% [at 52.9 µM]	
CCCCCCCCCC/C=C/C#N	-0.606%	
Cc1ccccc1S(=O)(=O)O	2.31%	
CCCCNc1c(C(=O)OCC)c(C)nc2c1cnn2CC	0.337% [at 52.9 µM]	
CCOC(=O)/C=C/c1ccccc1	2.93%	
O=C(O)COc1nn(Cc2ccccc2)c2ccccc12	0.252% [at 52.9 µM]	
COc1ccccc1OCC1CNC(=O)O1 (stereo not given)	-1.14% [at 52.9 µM]	
CC(=O)CC(=O)Nc1ccc(C)cc1C	0.21%	
CCCCN(CCCC)c1ccc(C(=O)c2ccccc2C(=O)O)c(O)c1	0.205%	
Cc1cc(=O)oc2cc(O)ccc12		inactive
Cc1cc(O)cc2c1O[C@](C)(CCC[C@H](C)CCC[C@H](C)CCCC(C)C)CC2	3.44% [at 52.9 µM]	
CN1CCC[C@@H]1Cc1c[nH]c2ccc(CCS(=O)(=O)c3ccccc3)cc12	-5.78% [at 52.9 µM]	
COC(=O)Nc1nc2ccc(S(=O)c3ccccc3)cc2[nH]1 (stereo not given)		inactive
O=C(O)c1ccccc1OP(=O)(O)O	0.0841% [at 52.9 µM]	
C=C[Si](C)(C)Cl	1.82% [at 10.5 µM]	
Cc1ccc([N+](=O)[O-])cc1S(=O)(=O)O		inactive
CCC(C)c1ccccc1O (stereo not given)		inactive

Structure (SMILES)	activity, negative = inhibition	Potency
CCN(CC)CCN	3.12% [at 52.9 µM]	
COc1ccc(C#N)cc1	-1.99%	
CCCCCC[C@@H](O)C/C=C\CCCCCCCC(=O)OC	-2.39%	
CCCCCCCCCCCCC	-1.41%	
CC(Cl)COP(=O)(OCC(C)Cl)OCC(C)Cl (stereo not given)	-2.13%	
CCc1ccc(CC)cc1	1.01%	
CCCc1ccc(O)cc1	1.58%	
c1ccc2c(c1)CCc1ccccc1N2		inactive
Cc1cc(Cl)c(C)cc1Cl	-4.21%	
CCCCCCCCCCO[C@@H]1O[C@H](CO)[C@@H](O)[C@H](O)[C@H]1O	-0.526%	
CC(C)(C)CC(C)(C)c1ccc(O)c(Cc2ccc(Cl)cc2Cl)c1	-0.168% [at 52.9 µM]	
CC[N+](CC)(CC(=O)Nc1c(C)cccc1C)Cc1ccccc1 (tested in a mixture with another compound)	-4.14% [at 52.9 µM]	
CCCCOCCOCCOC(=O)CCCCC(=O)OCCOCCOCCCC		inactive
O=C(O)c1ccc(S(=O)(=O)N(Cl)Cl)cc1	-0.168% [at 52.9 µM]	
CN(C)c1ccncc1	-9.37%	
CC(=O)OCc1ccco1		inactive
O=C(O)CC(C(=O)O)C(CC(=O)O)C(=O)O (stereo not given)		inactive
CC(=O)OCCOCCOCCOC(C)=O		inactive
Cc1c(N)cccc1C(F)(F)F	-1.77% [at 52.9 µM]	
CCCCC(CC)COCC1CO1 (stereo not given)		inactive

These compounds were tested against Acetylcholinesterase (Homo sapiens) (UniProt P22303) (assay: Acetylcholinesterase (AChE) small molecule antagonists: enzyme-based qHTS assay (AID 1347397; also: nearly all actives have a fitted effect of over 55% in size)). Conditions: Potency: AChE enzyme activity inhibition; outcome: AChE enzyme activity inhibition; series mostly up to 115 µM; activity change, negative = inhibition: at the top concentration.
Procedure, shortened: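 Colorimetric DTNB read-out of thiocholine released from acetylthiocholine by recombinant human AChE (50 mU/mL as dispensed). Compounds were preincubated 30 min at RT before substrate/DTNB addition, with a 10 min RT reaction.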

Structure (SMILES)	activity change, negative = inhibition	Potency
CCCc1c(OCCCOc2ccc(OCC(=O)O)cc2)ccc(C(C)=O)c1O	1.57%	
C=COCCCCO	0.0264%	
C[C@@H](O[C@H]1OCCN(Cc2n[nH]c(=O)[nH]2)[C@H]1c1ccc(F)cc1)c1cc(C(F)(F)F)cc(C(F)(F)F)c1	-3.87% [at 53 µM]	
COc1nccnc1NS(=O)(=O)c1ccc(N)cc1	0.581% [at 53 µM]	
CCCCCCCCCC/C=C/C#N	0.55%	
Cc1ccccc1S(=O)(=O)O	-2.45%	
CCCCNc1c(C(=O)OCC)c(C)nc2c1cnn2CC	0.471% [at 53 µM]	
CCOC(=O)/C=C/c1ccccc1	-0.138%	
O=C(O)COc1nn(Cc2ccccc2)c2ccccc12	-2.02% [at 53 µM]	
COc1ccccc1OCC1CNC(=O)O1 (stereo not given)	0.415% [at 53 µM]	
CC(=O)CC(=O)Nc1ccc(C)cc1C	-0.333%	
CCCCN(CCCC)c1ccc(C(=O)c2ccccc2C(=O)O)c(O)c1	2.86%	
Cc1cc(=O)oc2cc(O)ccc12		inactive
Cc1cc(O)cc2c1O[C@](C)(CCC[C@H](C)CCC[C@H](C)CCCC(C)C)CC2	0.405% [at 53 µM]	
CN1CCC[C@@H]1Cc1c[nH]c2ccc(CCS(=O)(=O)c3ccccc3)cc12	0.673% [at 53 µM]	
COC(=O)Nc1nc2ccc(S(=O)c3ccccc3)cc2[nH]1 (stereo not given)		inactive
O=C(O)c1ccccc1OP(=O)(O)O	0.543% [at 53 µM]	
C=C[Si](C)(C)Cl	0.136% [at 10.5 µM]	
Cc1ccc([N+](=O)[O-])cc1S(=O)(=O)O		inactive
CCC(C)c1ccccc1O (stereo not given)		inactive

Structure (SMILES)	activity change, negative = inhibition	Potency
CCN(CC)CCN	0.0291% [at 53 µM]	
COc1ccc(C#N)cc1	1.22%	
CCCCCC[C@@H](O)C/C=C\CCCCCCCC(=O)OC	-1.77%	
CCCCCCCCCCCCC	0.0053%	
CC(Cl)COP(=O)(OCC(C)Cl)OCC(C)Cl (stereo not given)	-0.903%	
CCc1ccc(CC)cc1	0.0674%	
CCCc1ccc(O)cc1	0%	
c1ccc2c(c1)CCc1ccccc1N2		inactive
Cc1cc(Cl)c(C)cc1Cl	-1.16%	
CCCCCCCCCCO[C@@H]1O[C@H](CO)[C@@H](O)[C@H](O)[C@H]1O	0.516%	
CC(C)(C)CC(C)(C)c1ccc(O)c(Cc2ccc(Cl)cc2Cl)c1	-29.3% [at 53 µM]	
CC[N+](CC)(CC(=O)Nc1c(C)cccc1C)Cc1ccccc1 (tested in a mixture with another compound)	3.15% [at 53 µM]	
CCCCOCCOCCOC(=O)CCCCC(=O)OCCOCCOCCCC		inactive
O=C(O)c1ccc(S(=O)(=O)N(Cl)Cl)cc1		inactive
CN(C)c1ccncc1	0%	
CC(=O)OCc1ccco1		inactive
O=C(O)CC(C(=O)O)C(CC(=O)O)C(=O)O (stereo not given)		inactive
CC(=O)OCCOCCOCCOC(C)=O		inactive
Cc1c(N)cccc1C(F)(F)F	0.12% [at 53 µM]	
CCCCC(CC)COCC1CO1 (stereo not given)		inactive

— PubChem BioAssay (Tox21)
